# High-throughput results as filed in PubChem BioAssay.
# In the library only some 9.2% were active in any assay of this set; here they are far more common.
# Rab9 promoter act: activates the Rab9 promoter. Potency, µM (titrated, usually from 9.22 µM), for the others: at the top dose activation, negative = inhibition, most hits filed as activators. Huh7 Rab9 promoter-luciferase reporter, luminescence, 24 h. hit rate 2.8% among 320,000. AID 485297; note: % of control where 0% means no effect; nearly all actives have a fitted effect of over 60% in size
#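 Cells were plated at 1500 per well in reduced-serum medium with 10% FBS and left 2 h. Compound in DMSO was then added for 24 h at 37 °C. Reporter signal was read by luminescence after 10 min with luciferase detection reagent.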
# ELG1 genotox: genotoxicity induction in ELG1-luciferase HEK293T cells; HEK293T ELG1-luciferase reporter, luminescence, 16 h; hit rate 1.3% among 330,000; AID 504466; Potency, µM (top dose mostly 46 µM), for the others: top-dose activity change, positive = activation, hits mostly activators; note: % of control where 0% means no effect; nearly all actives have a fitted effect of over 60% in size
#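 HEK293T cells expressing luciferase-tagged ELG1 were treated with compound or DMSO for 16 hr at 37°C. Luciferase activity was then read after 30 min with ONE-Glo at room temperature; rising signal flags genetic stress.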
# ELG1 repair inh: inhibitors of ELG1-dependent DNA repair in HEK293T cells; HEK293T ELG1-luciferase reporter, luminescence, 16 h; DNA damage induced by 5-fluorouridine; Potency, µM (highest dose often 46.1 µM), inactives show at the top dose activity change, negative = inhibition, usual class: inhibitors; hit rate 2.3% among 330,000; note: % is set by controls: 0 for no effect and ±100 for the full control effect; nearly all actives have a fitted effect of over 55% in size
#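 Luminescence from the luciferase reporter, measured 30 min after ONE-Glo reagent at room temperature, was the read-out. Beforehand, 2,000 cells per well were exposed for 16 hr at 37 °C to 5-fluorouridine together with compound or vehicle.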
# FLuc modulator: firefly luciferase modulation, counter-screen for miR-21 project. purified FLuc, Km substrates, luminescence inhibition. Potency, µM (top dose mostly 57.5 µM), for inactives: at the top dose activity change, negative = inhibition, hits mostly inhibitors. hit rate 6.9% among 360,000. AID 588342;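 note: plate controls were vehicle for no effect and reference inhibitor for full effect; nearly all actives have a fitted effect of over 55% in size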
# Target sequence (P08659 whole entry, looked up): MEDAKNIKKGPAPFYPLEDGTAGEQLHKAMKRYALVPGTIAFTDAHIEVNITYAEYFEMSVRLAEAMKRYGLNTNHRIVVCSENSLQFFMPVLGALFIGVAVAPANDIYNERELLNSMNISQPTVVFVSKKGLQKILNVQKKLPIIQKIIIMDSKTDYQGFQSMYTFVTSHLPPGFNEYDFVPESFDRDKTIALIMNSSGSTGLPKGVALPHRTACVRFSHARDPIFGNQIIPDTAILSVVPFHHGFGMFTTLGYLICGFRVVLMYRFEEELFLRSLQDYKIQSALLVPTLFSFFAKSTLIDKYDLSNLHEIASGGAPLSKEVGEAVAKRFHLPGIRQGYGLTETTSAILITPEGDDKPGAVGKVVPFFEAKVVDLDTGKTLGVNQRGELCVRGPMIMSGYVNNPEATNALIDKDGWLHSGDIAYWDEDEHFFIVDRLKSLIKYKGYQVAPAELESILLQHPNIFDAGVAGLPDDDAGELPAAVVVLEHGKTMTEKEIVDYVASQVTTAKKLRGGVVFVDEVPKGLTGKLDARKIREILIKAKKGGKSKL
#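 Biochemical qHTS of compounds, final roughly 60 µM downward over six points, against 10 nM purified firefly luciferase using Km concentrations of substrates (10 uM D-luciferin, 10 uM ATP) in Tris acetate pH 7.5 buffer; luminescence output.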
# SMN2 splice up: SMN2 splice variant enhancement | HEK293 SMN2-luciferase splicing reporter, luminescence, 30-36 h | Potency, µM (series often up to 46.1 µM), inactives show at the top dose activity change, positive = activation, hits mostly activators | hit rate 2.8% among 210,000; note: % of control where 0% means no effect; nearly all actives have a fitted effect of over 55% in size
#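 qHTS luciferase splicing reporter: luminescence rises when SMN2 exon 7 is included in transfected HEK293 cells. Compound exposure lasted 30-36 h at 37C, with 4.5 mM final sodium butyrate as control, followed by a ONE-Glo read.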
# NPC1 prom act: NPC1 promoter activation; Huh7 NPC1 promoter luciferase reporter, 24 h; Potency, µM (doses to about 9.22 µM), for the others: top-dose activation, usual class: activators; hit rate 2.4% among 320,000; AID 485313; note: % of control where 0% means no effect; nearly all actives have a fitted effect of over 60% in size
#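 In 1536-well qHTS, Huh7 cells harboring an NPC1 promoter–luciferase construct received compound for 24 h; activation was quantified by luminescence following luciferase reagent addition.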
# Numbers without * were called inactive; ? = inconclusive; / = no result shown; [ ] = dose if it differs, or a comment. Calls come from the whole dose curve; as a rule, active = well fitted curve in the direction sought with a large enough effect; inconclusive = small, poorly fitted or top-dose-only effect, or another doubt; inactive = no such curve, though single readings can be large; an effect the other way counts as inactive or inconclusive. Potency is the fitted concentration of half-maximal effect.
SMILES,Rab9 promoter act,ELG1 genotox,ELG1 repair inh,FLuc modulator,SMN2 splice up,NPC1 prom act
Cc1cc(C(=O)CN2CCCC(C)C2)c(C)n1-c1ccc(F)cc1 (stereo not drawn),2.5µM*,?,?,15µM*,18µM*,?
O=C(O)c1cc2c(=O)c3ccccc3oc2nc1C(F)(F)F,-4%[1.84 µM],0%,0%,2%,/,-6%
CCc1ccc(CNCc2c(C(=O)O)n(Cc3ccc(C)cc3)c3cc(C)ccc23)cc1,/,/,/,-12%,/,/
CCOc1ccccc1N(CC)C(=O)c1cc2c(=O)n(CC)c3ccccc3c2s1,/,/,/,-11%,-49%,/
O=C(OCC(=O)N1CCCCCC1)c1ccc(F)cc1F,3.5µM*,1%,?,13µM*,/,15%
Cc1ccn2c(NC3CCCC3)c(-c3ccsc3)nc2c1,-7%,-6%,?,24µM*,-30%,1%
COc1cc2c(cc1NC(=O)c1ccco1)CCCC2,?,13%,?,21µM*,21%,15%
COC(=O)c1sccc1NC(=O)CC1C(=O)NCCN1C(=O)Nc1ccc(OCc2ccccc2)cc1 (stereo not drawn),-4%,-3%,12µM*,?,/,-7%
COc1ccccc1NC(=O)c1cc(S(=O)(=O)NCc2ccccc2)ccc1F,3%,-11%,16µM*,-3%,-24%,1%
CCOC(=O)c1nn(-c2ccc(C)cc2)cc1C(=O)c1ccccc1,2.8µM*,2.6µM*,?,1.9µM*,11µM*,4µM*
O=C(CNC(=O)C1CCCCC1)Nc1ccc(Cl)cc1,3%,?,?,-5%,11µM*,15%
O=C(Nc1ccccn1)c1ccc2c(c1)OCO2,1.3µM*,?,?,12µM*,11µM*,3.2µM*
Cc1ccc(C(=O)Nc2cc(Cl)ccc2OC(=O)c2ccc(C)cc2)cc1,4µM*,23%,?,21µM*,14µM*,?
CC1CCCCC1NC(=O)CCS(=O)(=O)c1ccc(Cl)cc1 (stereo not drawn),/,1%,18%,/,/,/
N#CC1=C(N)Oc2cc(N)ccc2C1c1cccc(F)c1 (stereo not drawn),-27%,1%,2.9µM*,2%,/,-32%
Cc1cc(C)c(C(=O)COC(=O)CCn2c(C)csc2=O)cc1C,?,10%,?,4.8µM*,/,16%
O=C(NCCN1C(=O)S/C(=C\c2ccc(OC(F)F)cc2)C1=O)C1=COCCO1,-15%,1%,-11%,?,/,-22%
Cc1ccc(Cn2ccc(NC(=O)c3nn(C)cc3Cl)n2)cc1,?,12%,?,21µM*,15%,?
COc1ccc(C(=O)/C=C/c2cccs2)c(OC(=O)c2cccc([N+](=O)[O-])c2)c1,?,8%,?,4.8µM*,?,27%
CC(C)(C)c1ccc(C(=O)N2CCC(c3noc(-c4ccc(S(=O)(=O)N5CCCC5)cc4)n3)CC2)cc1,/,/,/,-5%,-11%,/
COc1ccc(S(=O)(=O)Nc2ccc3c(c2)N(C(C)=O)CCC3)cc1F,/,/,/,-9%,/,/
COc1ccc(CCNC(=O)CCc2c(C)nc3c(c(C)nn3-c3ccccc3)c2C)c(OC)c1,/,/,/,2%,4%,/
Cn1c(C(=O)NCCCN2CCCCCC2)cc2c(=O)n(C)c3ccccc3c21,-9%,?,?,0%,13µM*,-2%
O=C(c1ccc(N2CCN(C(=O)c3ccc(F)cc3F)CC2)cc1)c1cccc(F)c1,-2%,-7%,15µM*,-1%,/,-5%
Fc1ccc2c(c1)-c1nc(-c3ccccc3)cc(-c3ccccc3)c1CO2,/,/,/,1%,1%,/
SMILES,Rab9 promoter act,ELG1 genotox,ELG1 repair inh,FLuc modulator,SMN2 splice up,NPC1 prom act
Cc1ccc(S(=O)(=O)n2nc(-c3ccco3)nc2SCc2ccccc2)cc1,22%,15%,?,24µM*,16µM*,18%
COc1ccccc1N1CCN(C(=O)c2cc(=O)c3c(C)cc(C)cc3o2)CC1,-3%[1.84 µM],-6%,26µM*,-15%,/,-7%
CSc1cccc(NC(=O)/C=C/c2cccc(Cl)c2)c1,3.2µM*,18%,?,8.5µM*,14µM*,?
CSc1cccc(NC(=O)CCCNC(=O)c2ccc(Cl)cc2)c1,-1%,-1%,-8%,-1%,/,2%
CC(=O)N1c2ccccc2C(=O)C1N1CCN(c2cccc(Cl)c2)CC1 (stereo not drawn),/,/,/,-1%,/,/
O=C(O)c1ccccc1NS(=O)(=O)c1ccc2ccccc2c1,8%,12%,?,15µM*,/,1%
Cc1ccc2nc(SCC(=O)Nc3ccccc3N3CCOCC3)c(C#N)cc2c1,-22%,-2%,4.1µM*,1%,-11%,-30%
COc1ccc(C(=O)Nc2ccc3c(c2)OCCO3)cc1Br,1.3µM*,?,?,1.5µM*,/,1µM*
COc1ccc(-c2nc3c(c(SCC(=O)Nc4ccccc4F)n2)Cc2cc(C)ccc2O3)cc1,/,/,/,1%,-4%,/
CCOC(=O)c1csc(NC(=O)c2cccs2)n1,2.2µM*,?,?,13µM*,/,2.2µM*
CN(C(=O)c1ccc2c(c1)OCO2)C1(C)CCS(=O)(=O)C1 (stereo not drawn),-3%,3%,6%,4%,/,-1%
CCN(CC)CC(=O)Nc1ccc2c(c1)Nc1ccccc1CC2,?,0%,-5%,12µM*,-2%,18%
COc1ccc(S(=O)(=O)N2CCOCC2)cc1NC(=O)CCCOc1ccc(Cl)cc1C,0%,-3%,?,?,/,-3%
Cc1c2cnn(CC(=O)N3CCN(c4ccc(F)cc4)CC3)c(=O)c2c(C)n1Cc1ccc(F)cc1,/,/,/,-18%,15%,/
CN1C(=O)CSc2ccc(NC(=O)N3CCN(c4ccccn4)CC3)cc21,-8%,0%,?,-5%,-3%,-5%
O=C(O)c1cccc(-c2ccc(/C=c3/sc4nc5ccccc5n4c3=O)o2)c1,28%,6%,?,9.5µM*,/,25%
CN1C(=O)/C(=C/c2cn(CC(=O)N3CCCCC3)c3ccccc23)c2ccccc21,-1%,-14%,21µM*,?,-3%,0%
Cc1cc(C(=O)NNC(=O)c2cccc(Cl)c2)no1,17%,1%,8%,1%,/,2%
Fc1ccc(/C=N/NC(=S)Nc2cccnc2)cc1,27%,23µM*,5%,?,1%,16%
O=C(O)c1ccc2c(c1)C(=O)N(CCC1=CCCCC1)C2=O,-9%,-2%,6%,-8%,2%,0%
CCOc1ccc(S(N)(=O)=O)cc1-c1nc2c(C(C)(C)C)nn(C)c2c(=O)[nH]1,-1%,3%,-11%,-2%,/,0%
